Records with an inconclusive call do not appear. A number with no mark means an inactive call. Activity calls are given as the source filed them. The call rests on the fitted dose curve.
On the % scale 0 is the no-effect control and ±100 the full control effect.

Sequence of Vitamin D3 receptor (Homo sapiens) (P11473 whole entry, looked up): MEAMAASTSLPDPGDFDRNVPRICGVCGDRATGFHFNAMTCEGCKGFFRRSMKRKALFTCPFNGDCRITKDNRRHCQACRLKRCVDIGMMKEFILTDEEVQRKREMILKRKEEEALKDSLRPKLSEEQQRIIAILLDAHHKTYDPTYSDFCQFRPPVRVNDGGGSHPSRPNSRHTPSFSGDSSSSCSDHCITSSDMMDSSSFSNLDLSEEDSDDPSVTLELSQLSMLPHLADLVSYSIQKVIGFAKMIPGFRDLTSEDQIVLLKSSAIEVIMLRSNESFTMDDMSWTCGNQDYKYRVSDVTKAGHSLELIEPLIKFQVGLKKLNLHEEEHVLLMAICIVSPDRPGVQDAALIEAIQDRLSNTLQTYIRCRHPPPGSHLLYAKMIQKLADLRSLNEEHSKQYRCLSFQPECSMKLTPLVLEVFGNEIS

For this assay, the target named is Vitamin D3 receptor (Homo sapiens) (UniProt P11473). The experiment in a line: qHTS assay to identify small molecule agonists of the vitamin D receptor (VDR) signaling pathway (AID 743222). Conditions: HEK293T VDR-UAS-bla, beta-lactamase FRET ratio, 16 h; series mostly up to 63.5 µM; activation: at the top concentration. The source says:
National Center for Advancing Translational Sciences [NCATS]
NIH Chemical Genomics Center [NCGC]
U.S. Environmental Protection Agency [EPA]
National Institutes of Environmental Health Sciences [NIEHS]
National Toxicology Program [NTP]
U.S. Food and Drug Administration [FDA]
The vitamin D receptor (VDR), a member of nuclear hormone receptor superfamily, plays a critical role in calcium homeostasis and bone metabolism. It is also involved in cell differentiation and growth, and thrombogenicity.
Tox21 Assay Protocol Summary:
VDR-bla cells were dispensed at 2,000 cells/6 uL/well into black wall/clear-bottom 1536-well plates using a Multidrop Combi (Thermo Fisher Scientific, Waltham, MA) dispenser. After the assay plates were incubated at a 37C and 5% CO2 for 4 h, 23 nL of compounds dissolved in DMSO, positive controls or DMSO only was transferred to the assay plate by a Pintool station (Kalypsys, San Diego, CA). The plates were incubated at 37C and 5% CO2 for 16 h. After 1 uL of LiveBLAzerTM B/G FRET substrate was added using a Bioraptr Flying Reagent Dispenser (FRD) workstation (Beckman Coulter, Indianapolis, IN, USA), the plates were incubated at room temperature for 2 h, and fluorescence intensity was measured by an Envision plate reader (PerkinElmer, Shelton, CT).
In general terms: In qHTS, concentration-response curves come from the screen itself.
Turning to `COC(=O)c1ccccc1CS(=O)(=O)NC(=O)Nc1nc(OC)cc(OC)n1`, the “activation” value was 0.373%. Still for that read-out and setting: the figure for `ClCCCCl` is 1.58% [at 81.1 µM]. Consider `O=C(NC(=O)c1c(F)cccc1F)Nc1cc(Cl)c(F)c(Cl)c1F`, for which the “activation” value was 2.15%.

In the case of `CC(C)(O)C(Cl)(Cl)Cl`, the “activation” value was -5.85%.

For `S=C=S`, the “activation” value is 1.65%.

For the compound `C[N+]1(C)CCCCC1`, the “activation” value was 0.124%. As for `CC#Cc1cc(C)nc(Nc2ccccc2)n1`, the “activation” value is 1.27%.

`C#CCOC(=O)/C=C(C)/C=C/CC(C)CCCC(C)C` (stereo not given): the “activation” value is -3.34%. Consider `CNC(=O)NC(O)C(Cl)(Cl)Cl` (stereo not given), for which the “activation” value is 2.19%. The same measure, in the same setting: the figure for `CC(=O)OCC1=C(C(=O)O)N2C(=O)[C@@H](N)[C@H]2SC1` is 0.496% [at 29.5 µM]; for `CC(=NC#N)N(C)Cc1ccc(Cl)nc1` it is 4.25%. As to `BrCC1CO1` (stereo not given), the “activation” value is 5.06% [at 81.1 µM]. For the compound `CCC1(c2cccc(O)c2)CCCCN(C)C1` (stereo not given), the “activation” value is 7.92%. The same measure, in the same setting: the figure for `COC1=CC(=O)O[C@@H](/C=C/c2ccccc2)C1` is -13.5% [at 81.1 µM]; for `O=CCCl` it is -5.89%; for `CN1COCN(Cc2cnc(Cl)s2)/C1=N\[N+](=O)[O-]` it is -3.31%. The same measure, in the same setting: the figure for `C=C(C)[C@H]1CN[C@H](C(=O)O)[C@H]1CC(=O)O` is 0.0575%; for `CON(C)C(=O)Nc1ccc(Br)cc1` it is 5.08%; for `CCSC(=O)Cl` it is -4.59% [at 81.1 µM]. Take `Nc1c(Cl)c(F)nc(OCC(=O)O)c1Cl`: the “activation” value is 4.22%. The same measure, in the same setting: the figure for `CC[C@@H](CO)NC(=O)[C@@H]1C=C2c3cccc4c3c(cn4C)C[C@H]2N(C)C1` is 6.22%; for `CCN(CCO)CCO` it is 3.47%. Still for that read-out and setting: the figure for `O=C1C2CC=CCC2C(=O)N1SC(Cl)(Cl)Cl` (stereo not given) is 9.72%; for `CN(CCO)CCO` it is 4.62% [at 81.1 µM]; for `ClCOCCl` it is 0.833% [at 81.1 µM]. As to `CCOP(=S)(OCC)SCCl`, the “activation” value is -0.0158%.

On to `CN(C)C(=O)Oc1cc(OC(=O)N(C)C)cc(C(O)CNC(C)(C)C)c1` (stereo not given), for which the “activation” value is 10.2%. As for `CCOc1cc(OP(=S)(OC)OC)nc(CC)n1`, the “activation” value was 0.314%. In the case of `ClCCN1CCCC1`, the “activation” value was 1.12%. On the same count and under the same terms, the figure for `C#CC(C)(C)O` is 8.83% [at 81.1 µM]. For `Clc1ccc(C(Cl)(Cl)Cl)cn1`, the “activation” value is 1.33%. As for `CC(C)C(C)(N)C#N` (stereo not given), the “activation” value is 5.58%.

As to `C=CC1(C)OC(=O)N(c2cc(Cl)cc(Cl)c2)C1=O` (stereo not given), the outcome was inactive. On to `C=CC=O`, for which the “activation” value is -3.44% [at 81.1 µM]. In the case of `C=CCc1cc(OC)c2c(c1)OCO2`, the “activation” value is 1.39% [at 81.1 µM]. As for `O=[N+]([O-])c1cccc(CCl)c1`, the “activation” value was 6.37% [at 81.1 µM]. `CS(=O)(=O)Cl`: the “activation” value was 0.973% [at 81.1 µM]. In the case of `CC(O)CCl` (stereo not given), the “activation” value was -5.11%. With `O=C1CCCCC1Cl` (stereo not given), the “activation” value was 0.439% [at 81.1 µM].

Regarding `CCNc1nc(Cl)nc(NC(C)(C)C)n1`, the “activation” value is -5.2%.

The values are drawn from PubChem BioAssay (Tox21).
